Source: PubChem BioAssay (several laboratories)
An excerpt weighted towards active compounds, which were near 4.2% of everything screened.
DAX1 StAR inh – DAX1 (NR0B1) inhibition, primary screen. HEK293T StAR-luciferase reporter, SF-1/DAX-1 repression relief. inhibition, % at 6.8 µM. 370,000 compounds, 1.1% hits. AID 652010;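 active = inhibition above the mean over all tested compounds plus 3 SD, cut at about 3.6% in these data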;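 note: higher inhibition means more luminescence from relief of DAX-1 repression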
Wnt act – activates Wnt/beta-catenin signaling in a reporter cell assay | 300,000 compounds, 1.2% hits | activator, plate reader | activation, % at 9.35 µM; in the data active = activation above about 30%, passing the limit was not always enough; inconclusive = no clear call, values can overlap the other calls
esBAF inh – SWI/SNF esBAF complex inhibition; reporter increase, % at 12.5 µM; 350,000 compounds, 2% hits; mouse ES cells, Bmi1-luciferase knock-in reporter, 24 h; 100% = twice the neutral-well signal; AID 602393; in the data active = activation above about 40%; inconclusive = no clear call, values can overlap the other calls;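 note: a rise in the Bmi1 reporter signal indicates esBAF inhibition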
hgDAF-12 ag – hgDAF-12 agonism, primary luciferase screen | HEK293 GAL4-hgDAF12 UAS-luciferase reporter, agonist luminescence; normalized to butyrate control | 370,000 compounds, 1.8% hits | activation, % at 6.8 µM;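 active = activation above a cutoff set at the mean of all screened compounds plus 3 SD, cut at about 10% in these data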
hcDAF-12 act – activators of H. contortus DAF-12 nuclear receptor; activation, % at 6.8 µM; 370,000 compounds, 1.4% hits; HEK293 hcDAF-12 lit1-tk-luc reporter, luminescence; 0% DMSO, 100% Δ7-dafachronic acid;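 active = activation above the mean of all tested compounds plus 3 SD, cut at about 5.5% in these data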
ssDAF-12 act – S. stercoralis DAF-12 activation, primary screen; HEK293 ssDAF-12/GRIP1 lit1-tk-luc reporter, luminescence; % of 3 µM dafachronic acid response; activation, % at 6.8 µM; 370,000 compounds, 1% hits; AID 652126;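 active = activation above the mean over all tested compounds plus 3 SD, cut at about 0.9% in these data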
LXRb hcDAF ctr – LXR-beta agonism as hcDAF-12 counter-screen | HEK293 Gal4-LXR tk-luc reporter, luminescence, 24 h; normalized: DMSO 0%, positive control 100% | shares compounds with hcDAF-12 act | 3,400 tested, under 10 active | activation, % at 6.8 µM | AID 743027;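 active = mean percent activation of the reporter above a cutoff set as the average over tested compounds plus their standard deviation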
Target sequence (P55055 whole entry, looked up, the tested form may be a part): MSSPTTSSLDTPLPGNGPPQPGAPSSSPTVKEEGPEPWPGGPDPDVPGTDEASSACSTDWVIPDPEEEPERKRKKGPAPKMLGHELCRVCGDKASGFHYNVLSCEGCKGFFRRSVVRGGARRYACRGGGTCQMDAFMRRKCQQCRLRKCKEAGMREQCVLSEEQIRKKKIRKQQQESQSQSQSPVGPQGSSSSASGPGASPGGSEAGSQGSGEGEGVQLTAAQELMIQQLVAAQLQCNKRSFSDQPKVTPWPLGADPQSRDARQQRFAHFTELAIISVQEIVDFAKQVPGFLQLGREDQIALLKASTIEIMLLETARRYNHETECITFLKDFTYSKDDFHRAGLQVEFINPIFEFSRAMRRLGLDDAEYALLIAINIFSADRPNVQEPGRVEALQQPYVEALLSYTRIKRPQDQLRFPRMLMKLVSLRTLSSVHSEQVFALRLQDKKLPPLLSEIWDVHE
hcDAF12 ag – hcDAF-12 agonism, confirmation assay. HEK293 hcDAF-12 lit1-tk-luc reporter, luminescence; % of Δ7-dafachronic acid response. shares compounds with hcDAF-12 act. activation, % at 6.8 µM. 3,400 compounds, 61% hits. AID 743032;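 active = mean activation across triplicate tests above the threshold derived from the earlier primary screen, cut at about 5.5% in these data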
hgDAF12 ag – hgDAF-12 agonism, confirmation assay. shares compounds with hgDAF-12 ag. HEK293 GAL4-hgDAF12 luciferase reporter, agonist mode; percent of butyrate response. activation, % at 6.8 µM. 3,300 compounds, 80% hits;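 active = mean activation over triplicate wells above the hit cutoff derived from the earlier primary screen, cut at about 11% in these data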
LXRb DAF12 ctr – LXR-beta agonism as DAF-12 counter-screen | shares compounds with hgDAF-12 ag | HEK293 Gal4-LXR luciferase reporter, 24 h | activation, % at 6.8 µM | 3,300 tested, under 10 active | AID 743051;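 active = mean activation of the triplicate above a set limit carried over from the primary screen, none filed active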
Of the large screens only hits and unclear results are named; the others gave an inactive call (follow-up assays come after a bar, where shown).

Cc1cc(OCc2nc3ccccc3s2)ccc1N	Wnt act 41, hgDAF-12 ag 14, hcDAF-12 act 13, ssDAF-12 act 2.0 | LXRb hcDAF ctr inactive | hcDAF12 ag 14 | hgDAF12 ag 19 | LXRb DAF12 ctr inactive
C[C@H](CO)N1C[C@H](C)[C@@H](CN(C)Cc2ccc(C(F)(F)F)cc2)Oc2ccc(NS(C)(=O)=O)cc2C1=O	none (no result: DAX1 StAR inh, Wnt act, hgDAF-12 ag, hcDAF-12 act, ssDAF-12 act)
CC(=O)Nc1ccc(-c2cc(NC(C)=O)n(-c3ccccc3)n2)cc1	none (no result: Wnt act)
C=CCNc1ncnc2c1cnn2-c1ccc(OC)cc1	DAX1 StAR inh 4.3, hgDAF-12 ag 14.2, hcDAF-12 act 6.6, ssDAF-12 act 0.9 | LXRb hcDAF ctr inactive | hcDAF12 ag 5.8 | hgDAF12 ag 17.2 | LXRb DAF12 ctr inactive
O=C(C[C@@H]1C=C[C@H](NC(=O)CC2CC2)[C@@H](CO)O1)NCc1ccc(Cl)cc1	none (no result: DAX1 StAR inh, Wnt act, hgDAF-12 ag, hcDAF-12 act, ssDAF-12 act)
COc1ccc(NC(=O)Nc2ccc3c(c2)C(=O)N([C@@H](C)CO)C[C@@H](C)[C@H](CN(C)S(=O)(=O)c2ccc(OC)cc2)O3)cc1	none (no result: DAX1 StAR inh, Wnt act, hgDAF-12 ag, hcDAF-12 act, ssDAF-12 act)
COc1ccc(NC(=S)Nc2ccccn2)cc1	Wnt act 35.5, esBAF inh 58.0, hgDAF-12 ag 14.8, hcDAF-12 act 11.4, ssDAF-12 act 1.7 | LXRb hcDAF ctr inactive | hcDAF12 ag inactive | hgDAF12 ag 13.1 | LXRb DAF12 ctr inactive
Cc1cc(NC(=O)c2ccccc2)sc1C	Wnt act 54, hgDAF-12 ag 19, hcDAF-12 act 9.9 | LXRb hcDAF ctr inactive | hcDAF12 ag inactive | hgDAF12 ag 17 | LXRb DAF12 ctr inactive
O=C(C[C@@H]1CC[C@@H](NC(=O)NC2CCCCC2)[C@@H](CO)O1)NCc1ccc(F)cc1	none (no result: DAX1 StAR inh, Wnt act, hgDAF-12 ag, hcDAF-12 act, ssDAF-12 act)
Cc1nn(-c2ccc3ccccc3c2)c(=O)c2ccccc12	Wnt act 61.3, hgDAF-12 ag 16.1, hcDAF-12 act 11.7, ssDAF-12 act 1.7 (no result: esBAF inh) | LXRb hcDAF ctr inactive | hcDAF12 ag 8.5 | hgDAF12 ag 14.8 | LXRb DAF12 ctr inactive
O=C(NNC(=O)c1ccncc1)Nc1ccccc1	none
CC(=O)NN1C(=O)/C(=C\c2ccc(O)cc2)SC1=S	none
COc1cc(OC)cc(-c2cc3ccc(OC)cc3cn2)c1	hgDAF-12 ag 16, hcDAF-12 act 6.7, ssDAF-12 act 0.9 | LXRb hcDAF ctr inactive | hcDAF12 ag 6.6 | hgDAF12 ag 19 | LXRb DAF12 ctr inactive
CCc1ccc(-c2cnc3ccccc3n2)cc1NC(=O)CNC(=O)c1ccccc1	Wnt act inconclusive, hgDAF-12 ag 19.5, hcDAF-12 act 13.1, ssDAF-12 act 1.1 | LXRb hcDAF ctr inactive | hcDAF12 ag 6.6 | hgDAF12 ag inactive | LXRb DAF12 ctr inactive
O=C(N[C@@H]1CC[C@@H](CC(=O)N2CCCCC2)O[C@H]1CO)c1cccc(F)c1	none (no result: DAX1 StAR inh, Wnt act, hgDAF-12 ag, hcDAF-12 act, ssDAF-12 act)
C[C@H]1CN([C@@H](C)CO)S(=O)(=O)c2ccc(-c3cccc(C#N)c3)cc2O[C@@H]1CN(C)C(=O)Nc1cc(F)ccc1F	none (no result: DAX1 StAR inh, Wnt act, hgDAF-12 ag, hcDAF-12 act, ssDAF-12 act)
C[C@@H]1CN([C@H](C)CO)C(=O)c2cccc(NS(=O)(=O)c3cccs3)c2O[C@@H]1CN(C)C(=O)NC1CCCCC1	none (no result: DAX1 StAR inh, Wnt act, hgDAF-12 ag, hcDAF-12 act, ssDAF-12 act)
Cc1sc(NC(=O)c2ccc(Br)s2)c(C(N)=O)c1C	esBAF inh inconclusive, hgDAF-12 ag 19.1, hcDAF-12 act 8.8 (no result: Wnt act) | LXRb hcDAF ctr inactive | hcDAF12 ag 11.6 | hgDAF12 ag 17.7 | LXRb DAF12 ctr inactive
Cc1nc2sc(C(=O)c3ccccc3)c(N)c2c(C)c1C	none (no result: esBAF inh)
C[C@@H]1CCCCO[C@H](CN(C)C(=O)Nc2ccc3c(c2)OCO3)[C@H](C)CN([C@H](C)CO)C(=O)c2cc(NS(=O)(=O)c3cn(C)cn3)ccc2O1	none (no result: DAX1 StAR inh, Wnt act, hgDAF-12 ag, hcDAF-12 act, ssDAF-12 act)
CO[C@@H]1CN(C)C(=O)c2cc(NC(=O)Nc3ccccc3)ccc2OC[C@@H](C)NC[C@@H]1C	none (no result: DAX1 StAR inh, Wnt act, hgDAF-12 ag, hcDAF-12 act, ssDAF-12 act)
